Source: the supplement of paper PMC11732987, “Enantioselective OTUD7B fragment discovery through chemoproteomics screening and high-throughput optimisation” (Communications Chemistry, 2025)

Experiments:
Assay in all cases: log2 ratio of Biotin-Ahx-Ub-VS probe labelling (fragment/DMSO); higher = less target engagement (more negative = stronger competition), active = hit call of the paper (q ≤ 0.05, log2 ratio ≤ -1)
Conditions in all cases: compound concentration: 200 uM; treatment time: 3 h
[1] = target: T1, USP19 (UniProt O94966)
T1 sequence (whole entry): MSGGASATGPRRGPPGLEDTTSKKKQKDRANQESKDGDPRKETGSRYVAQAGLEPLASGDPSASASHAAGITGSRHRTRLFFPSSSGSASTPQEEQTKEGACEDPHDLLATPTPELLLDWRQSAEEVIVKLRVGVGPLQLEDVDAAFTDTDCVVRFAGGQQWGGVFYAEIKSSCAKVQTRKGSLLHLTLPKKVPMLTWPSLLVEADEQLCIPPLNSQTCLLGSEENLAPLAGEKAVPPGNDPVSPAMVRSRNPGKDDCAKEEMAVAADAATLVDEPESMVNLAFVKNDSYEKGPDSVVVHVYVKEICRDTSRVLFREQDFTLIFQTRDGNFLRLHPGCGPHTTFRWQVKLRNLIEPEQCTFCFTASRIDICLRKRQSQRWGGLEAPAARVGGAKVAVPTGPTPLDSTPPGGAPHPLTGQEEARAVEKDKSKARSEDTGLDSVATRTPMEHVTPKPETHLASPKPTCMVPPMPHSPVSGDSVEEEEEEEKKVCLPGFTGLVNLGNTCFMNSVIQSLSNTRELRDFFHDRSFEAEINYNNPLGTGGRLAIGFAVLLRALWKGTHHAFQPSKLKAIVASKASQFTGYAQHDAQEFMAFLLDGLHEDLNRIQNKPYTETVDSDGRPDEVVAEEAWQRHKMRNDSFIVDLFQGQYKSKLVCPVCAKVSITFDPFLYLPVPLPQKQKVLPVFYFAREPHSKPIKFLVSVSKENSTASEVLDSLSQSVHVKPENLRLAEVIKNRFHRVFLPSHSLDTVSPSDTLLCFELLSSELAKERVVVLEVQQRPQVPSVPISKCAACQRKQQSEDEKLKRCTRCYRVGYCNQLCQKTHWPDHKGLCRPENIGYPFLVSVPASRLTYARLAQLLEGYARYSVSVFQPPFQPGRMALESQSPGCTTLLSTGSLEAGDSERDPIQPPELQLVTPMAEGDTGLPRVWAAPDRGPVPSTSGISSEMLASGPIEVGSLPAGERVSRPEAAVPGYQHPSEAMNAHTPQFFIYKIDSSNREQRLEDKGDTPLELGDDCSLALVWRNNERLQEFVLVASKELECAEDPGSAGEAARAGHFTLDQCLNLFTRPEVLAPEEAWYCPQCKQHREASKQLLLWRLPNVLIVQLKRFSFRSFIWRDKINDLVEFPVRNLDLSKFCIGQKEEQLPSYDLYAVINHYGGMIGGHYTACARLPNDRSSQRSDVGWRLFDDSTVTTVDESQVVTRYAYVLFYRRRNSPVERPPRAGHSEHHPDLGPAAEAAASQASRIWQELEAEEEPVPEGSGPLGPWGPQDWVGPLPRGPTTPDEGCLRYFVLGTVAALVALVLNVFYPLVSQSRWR
Outline: (§1)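 Global-median-normalised Spectronaut label-free quantities were compared by unpaired t-test, and values are average log2 ratios of fragment over vehicle. Only proteins with ≥2 unique peptides were used. HEK293T lysate (495 µg per sample) was treated in triplicate with fragment at 200 µM or vehicle for 3 h and then with Biotin-Ahx-Ub-VS at 0.5 µM final for 1 h. Labelled DUBs were then NeutrAvidin-enriched, digested with LysC and trypsin, and run by diaPASEF LC-MS/MS.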

[2] = target: USP24 (UniProt Q9UPU5)
Sequence of USP24 (Q9UPU5 whole entry): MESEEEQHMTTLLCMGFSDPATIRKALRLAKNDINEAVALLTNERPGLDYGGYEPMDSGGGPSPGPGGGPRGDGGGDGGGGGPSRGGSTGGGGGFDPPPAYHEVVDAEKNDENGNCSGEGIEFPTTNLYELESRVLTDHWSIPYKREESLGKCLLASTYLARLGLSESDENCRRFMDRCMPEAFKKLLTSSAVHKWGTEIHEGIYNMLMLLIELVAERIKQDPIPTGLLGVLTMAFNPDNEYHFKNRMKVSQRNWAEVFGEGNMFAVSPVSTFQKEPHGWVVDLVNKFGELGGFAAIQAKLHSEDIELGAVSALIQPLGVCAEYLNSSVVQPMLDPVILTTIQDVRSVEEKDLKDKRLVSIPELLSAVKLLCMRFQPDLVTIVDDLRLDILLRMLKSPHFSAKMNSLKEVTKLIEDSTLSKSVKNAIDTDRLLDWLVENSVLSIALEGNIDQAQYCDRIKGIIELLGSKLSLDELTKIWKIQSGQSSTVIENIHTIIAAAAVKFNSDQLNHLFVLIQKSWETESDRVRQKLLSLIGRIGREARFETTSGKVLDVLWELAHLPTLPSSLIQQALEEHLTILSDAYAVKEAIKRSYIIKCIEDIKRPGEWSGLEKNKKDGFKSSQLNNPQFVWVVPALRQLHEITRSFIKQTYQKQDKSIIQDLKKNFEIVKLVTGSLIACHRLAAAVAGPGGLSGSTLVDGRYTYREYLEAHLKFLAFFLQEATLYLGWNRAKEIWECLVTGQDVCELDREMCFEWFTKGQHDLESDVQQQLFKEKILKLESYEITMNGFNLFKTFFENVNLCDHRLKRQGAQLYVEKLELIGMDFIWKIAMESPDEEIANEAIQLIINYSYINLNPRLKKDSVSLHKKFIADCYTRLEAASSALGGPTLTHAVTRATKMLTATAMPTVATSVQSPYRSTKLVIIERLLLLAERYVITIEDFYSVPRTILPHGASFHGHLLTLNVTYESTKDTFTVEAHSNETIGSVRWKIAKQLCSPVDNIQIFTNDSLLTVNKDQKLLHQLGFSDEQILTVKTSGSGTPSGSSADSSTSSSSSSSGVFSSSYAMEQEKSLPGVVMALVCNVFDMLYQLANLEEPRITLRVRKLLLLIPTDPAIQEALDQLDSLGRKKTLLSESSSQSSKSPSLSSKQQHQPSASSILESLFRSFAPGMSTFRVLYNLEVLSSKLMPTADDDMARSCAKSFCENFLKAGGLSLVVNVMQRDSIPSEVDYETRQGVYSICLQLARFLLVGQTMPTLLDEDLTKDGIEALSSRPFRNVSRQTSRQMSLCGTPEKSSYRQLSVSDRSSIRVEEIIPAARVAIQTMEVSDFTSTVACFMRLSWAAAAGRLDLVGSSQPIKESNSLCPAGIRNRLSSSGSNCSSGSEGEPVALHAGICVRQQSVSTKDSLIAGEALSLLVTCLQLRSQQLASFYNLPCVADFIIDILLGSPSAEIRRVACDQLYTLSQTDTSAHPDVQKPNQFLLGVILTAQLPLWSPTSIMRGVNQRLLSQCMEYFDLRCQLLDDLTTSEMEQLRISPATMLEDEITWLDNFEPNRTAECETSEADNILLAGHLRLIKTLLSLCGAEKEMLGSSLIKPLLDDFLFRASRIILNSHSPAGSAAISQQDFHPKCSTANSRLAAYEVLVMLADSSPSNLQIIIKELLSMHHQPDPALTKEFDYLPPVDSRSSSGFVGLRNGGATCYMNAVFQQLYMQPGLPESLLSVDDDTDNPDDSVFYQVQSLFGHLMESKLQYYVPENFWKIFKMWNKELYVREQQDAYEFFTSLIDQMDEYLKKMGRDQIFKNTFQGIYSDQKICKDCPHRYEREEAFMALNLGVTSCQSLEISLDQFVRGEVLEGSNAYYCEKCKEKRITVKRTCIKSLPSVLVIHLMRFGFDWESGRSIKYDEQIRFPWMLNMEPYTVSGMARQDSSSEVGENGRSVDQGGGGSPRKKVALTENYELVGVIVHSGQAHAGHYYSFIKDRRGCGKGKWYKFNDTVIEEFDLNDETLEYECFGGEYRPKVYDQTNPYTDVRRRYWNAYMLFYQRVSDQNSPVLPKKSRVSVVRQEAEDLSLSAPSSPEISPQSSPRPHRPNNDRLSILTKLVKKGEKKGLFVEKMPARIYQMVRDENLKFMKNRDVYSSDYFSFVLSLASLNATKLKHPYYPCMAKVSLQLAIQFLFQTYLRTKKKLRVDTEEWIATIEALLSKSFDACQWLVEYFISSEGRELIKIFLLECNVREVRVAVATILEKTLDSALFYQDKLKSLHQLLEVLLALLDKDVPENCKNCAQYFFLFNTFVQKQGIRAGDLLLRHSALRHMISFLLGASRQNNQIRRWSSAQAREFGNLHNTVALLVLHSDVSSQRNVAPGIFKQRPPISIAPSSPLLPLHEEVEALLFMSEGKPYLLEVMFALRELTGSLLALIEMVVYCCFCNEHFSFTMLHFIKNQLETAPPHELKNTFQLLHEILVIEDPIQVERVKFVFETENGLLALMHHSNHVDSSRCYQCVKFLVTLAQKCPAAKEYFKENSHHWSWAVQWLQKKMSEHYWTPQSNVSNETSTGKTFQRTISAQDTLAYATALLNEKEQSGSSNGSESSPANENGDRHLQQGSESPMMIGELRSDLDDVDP
Outline: as §1

[3] = target: T2, USP25 (UniProt Q9UHP3)
T2 sequence (whole entry): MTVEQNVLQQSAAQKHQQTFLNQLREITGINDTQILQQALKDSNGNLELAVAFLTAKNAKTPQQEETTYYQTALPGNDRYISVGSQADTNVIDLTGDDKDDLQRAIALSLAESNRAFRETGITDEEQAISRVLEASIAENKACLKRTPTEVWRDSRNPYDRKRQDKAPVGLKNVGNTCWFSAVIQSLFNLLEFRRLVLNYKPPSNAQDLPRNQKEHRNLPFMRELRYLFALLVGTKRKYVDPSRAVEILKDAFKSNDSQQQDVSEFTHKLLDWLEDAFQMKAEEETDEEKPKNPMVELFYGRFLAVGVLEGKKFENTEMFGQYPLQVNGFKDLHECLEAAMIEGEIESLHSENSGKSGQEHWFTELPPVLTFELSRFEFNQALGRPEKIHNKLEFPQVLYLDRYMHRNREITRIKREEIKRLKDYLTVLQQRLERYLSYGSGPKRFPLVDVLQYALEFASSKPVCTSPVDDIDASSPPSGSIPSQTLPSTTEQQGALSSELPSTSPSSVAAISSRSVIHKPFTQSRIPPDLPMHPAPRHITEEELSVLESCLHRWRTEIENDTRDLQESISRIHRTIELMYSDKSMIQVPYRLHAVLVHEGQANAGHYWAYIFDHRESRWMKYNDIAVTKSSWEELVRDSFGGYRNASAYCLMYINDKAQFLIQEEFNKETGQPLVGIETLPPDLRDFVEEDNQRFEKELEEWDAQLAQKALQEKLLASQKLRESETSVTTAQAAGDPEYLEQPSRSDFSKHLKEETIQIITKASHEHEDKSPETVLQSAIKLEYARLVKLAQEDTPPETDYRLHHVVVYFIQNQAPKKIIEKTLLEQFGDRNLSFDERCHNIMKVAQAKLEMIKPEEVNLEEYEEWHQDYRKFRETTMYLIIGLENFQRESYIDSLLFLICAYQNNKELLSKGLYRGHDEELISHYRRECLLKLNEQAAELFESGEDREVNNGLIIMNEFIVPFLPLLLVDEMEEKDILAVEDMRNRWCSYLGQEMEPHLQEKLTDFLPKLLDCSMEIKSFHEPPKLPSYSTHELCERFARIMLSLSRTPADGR
Outline: as §1

[4] = target: T3, USP28 (UniProt Q96RU2)
T3 sequence (whole entry): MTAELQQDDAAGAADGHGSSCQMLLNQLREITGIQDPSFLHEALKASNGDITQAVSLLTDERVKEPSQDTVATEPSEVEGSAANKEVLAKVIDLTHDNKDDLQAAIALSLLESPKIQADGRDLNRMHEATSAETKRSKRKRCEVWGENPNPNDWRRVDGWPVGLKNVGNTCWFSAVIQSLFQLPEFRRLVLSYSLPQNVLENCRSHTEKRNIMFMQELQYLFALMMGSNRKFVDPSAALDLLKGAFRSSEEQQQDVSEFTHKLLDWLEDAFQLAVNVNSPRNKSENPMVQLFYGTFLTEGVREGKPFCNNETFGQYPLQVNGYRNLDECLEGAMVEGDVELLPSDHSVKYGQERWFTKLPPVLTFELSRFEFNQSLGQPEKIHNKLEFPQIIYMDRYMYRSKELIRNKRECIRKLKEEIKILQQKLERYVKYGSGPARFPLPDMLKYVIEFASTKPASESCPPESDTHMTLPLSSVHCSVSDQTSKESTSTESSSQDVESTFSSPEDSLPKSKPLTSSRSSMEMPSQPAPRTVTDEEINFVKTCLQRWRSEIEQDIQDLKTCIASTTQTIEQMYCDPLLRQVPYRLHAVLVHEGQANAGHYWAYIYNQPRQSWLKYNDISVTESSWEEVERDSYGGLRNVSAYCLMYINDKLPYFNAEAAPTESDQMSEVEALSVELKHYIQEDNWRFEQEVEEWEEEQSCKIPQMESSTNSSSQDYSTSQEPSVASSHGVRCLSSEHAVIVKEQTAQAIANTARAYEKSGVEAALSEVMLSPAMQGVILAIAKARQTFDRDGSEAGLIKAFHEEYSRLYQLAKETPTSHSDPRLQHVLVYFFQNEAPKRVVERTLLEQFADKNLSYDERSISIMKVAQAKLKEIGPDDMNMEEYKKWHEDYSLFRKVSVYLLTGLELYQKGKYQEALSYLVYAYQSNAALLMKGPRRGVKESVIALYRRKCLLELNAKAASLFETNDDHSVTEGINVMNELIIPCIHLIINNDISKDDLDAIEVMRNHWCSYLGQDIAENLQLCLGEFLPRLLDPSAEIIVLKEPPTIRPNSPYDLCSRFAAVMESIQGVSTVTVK
Outline: as §1

Measured: log2 ratio of Biotin-Ahx-Ub-VS probe labelling

Cc1nc(-c2cccc(NC(=O)CCl)c2)cs1
inactive: [1] -0.375 | [2] -0.903 | [3] -0.554 | [4] -0.634
